About 83,000 compounds went through this panel and 20% of them were active in at least one assay; those are over-represented in the sample as a whole.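 Note: values are percent growth. 100 is the growth of untreated cells, values between 100 and 0 indicate rising inhibition; between -100 and 0 indicates cell death.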 A number with no mark means an inactive call. The source made the active and inactive calls. Rule for the calls: active = growth percent below 10; inactive = the rest.
Tests used:
Experiment in all cases: NCI-60 one-dose screen, 48 h (100 = growth as untreated, 0 = no growth, -100 = all killed)
Details in all cases: 10 µM unless noted
NCI-H23 lung = tested on: NCI-H23 lung
NCI-H226 lung = tested on: NCI-H226 lung
NCI-H322M lung = tested on: NCI-H322M lung
HOP-62 NSCLC = tested on: HOP-62 NSCLC
NCI-H460 lung = tested on: NCI-H460 lung
HOP-92 NSCLC = tested on: HOP-92 NSCLC
NCI-H522 lung = tested on: NCI-H522 lung
A549/ATCC NSCLC = tested on: A549/ATCC NSCLC
786-0 renal = tested on: 786-0 renal
COLO 205 colon = tested on: COLO 205 colon
DU-145 prostate = tested on: DU-145 prostate
K-562 leukemia = tested on: K-562 leukemia
MALME-3M melanoma = tested on: MALME-3M melanoma
MDA-MB-231 breast = tested on: MDA-MB-231 breast
RXF 393 renal = tested on: RXF 393 renal
SF-268 CNS = tested on: SF-268 CNS
SF-295 CNS = tested on: SF-295 CNS
SF-539 CNS = tested on: SF-539 CNS
UACC-257 melanoma = tested on: UACC-257 melanoma
M14 melanoma = tested on: M14 melanoma

SMILES	growth (NCI-H23 lung)	growth (NCI-H226 lung)	growth (NCI-H322M lung)	growth (HOP-62 NSCLC)	growth (NCI-H460 lung)	growth (HOP-92 NSCLC)	growth (NCI-H522 lung)	growth (A549/ATCC NSCLC)	growth (786-0 renal)	growth (COLO 205 colon)	growth (DU-145 prostate)	growth (K-562 leukemia)	growth (MALME-3M melanoma)	growth (MDA-MB-231 breast)	growth (RXF 393 renal)	growth (SF-268 CNS)	growth (SF-295 CNS)	growth (SF-539 CNS)	growth (UACC-257 melanoma)	growth (M14 melanoma)
CC1=C[C@H]2c3c(c(O)c(O)c4oc(-c5ccccc5)cc(=O)c34)[C@H](c3cc(O)c(O)c4oc(-c5ccccc5)cc(=O)c34)[C@H]2C(C)(C)C1	-14.4% (active)	-3.14% (active)	6.91% (active)	-2.06% (active)	-31.8% (active)	-10% (active)	-12.7% (active)	2.87% (active)	-22.8% (active)	4.64% (active)	9.89% (active)	2.82% (active)	-12.8% (active)	5.31% (active)	-26.6% (active)	5.26% (active)	-18.2% (active)	-10.5% (active)	12.8%	-28.1% (active)
C(=N/Nc1ncc(-c2cc3cc(-c4ccccc4)ccc3o2)s1)/c1cccs1	99.9%	104%	33.8%	118%	7.38% (active)	105%	86.1%	13.3%	101%	72.4%	97.2%	96.6%	97.8%	109%	129%	102%	98.1%	99.6%	102%	111%
CCN(CC)S(=O)(=O)c1ccc(OC)c(NC(=O)c2[nH]c(C)c3c2CCCCC3=O)c1	46.9%	50%	44%	31.5%	53.4%	38.3%	26.9%	45.2%	41.5%	35.6%	72.8%	30%	60.6%	43%	38.9%	68.4%	34.1%	36.1%	39.6%	42.3%
C=CC(=O)Nc1cccc(-c2nc(SC)nc(Nc3ccccc3OC)c2C#N)c1	55.5%	34.3%	80%	37.9%	5.19% (active)	31%	39.3%	-6.83% (active)	11.6%	60.9%	10.8%	8.6% (active)	-10.4% (active)	33.2%	39.7%	53.5%	80.3%	68.6%	57.5%	50.4%
Cc1ccc(/C=C2\SC(=S)N(CC(=O)NCCCN3CCOCC3)C2=O)cc1	99.6%	91%	104%	103%	103%	91.5%	90.5%	102%	104%	111%	104%	89.6%	95.1%	91.9%	101%	96.5%	91.1%	93.7%	101%	102%
FC(F)(F)c1nc2c(NCc3ccc(-c4ccccc4)cc3)cccc2[nH]1	80.8%	79%	85.8%	106%	44.8%	62%	50.8%	55.5%	85%	90.3%	81.2%	6.87% (active)	71.4%	57.7%	85.7%	76.5%	88.9%	81.3%	87.7%	90.1%
OC(COc1cccc2ccccc12)CN1CCN(c2ccccc2Cl)CC1 (stereo not given)	80.3%	106%	95.5%	88%	91.1%	74.5%	98.8%	96.6%	91.4%	104%	109%	99.3%	108%	83.7%	158%	98.6%	86.4%	93.2%	-1.88% (active)	84.7%
c1ccc(Cn2cc(-c3nc4ccccc4s3)c3cccnc32)cc1	96.6%	92.4%	101%	96.1%	102%	98.3%	87.9%	104%	104%	118%	102%	129%	95%	84%	115%	99%	102%	100%	110%	106%
CN(C)S(=O)(=O)c1ccc(S(=O)(=O)Nc2cccc(Cl)c2N2CCCCC2)cc1	84.1%	82.9%	98.7%	87.9%	93.6%	72.4%	68.7%	66.9%	87.9%	106%	89.1%	55.6%	106%	66.6%	88%	89.5%	78.1%	94%	74.1%	-35.4% (active)
O=C(/C=C/c1cccc([N+](=O)[O-])c1)c1ccc(O)c(CN2CCN(c3cc4c(cc3F)c(=O)c(C(=O)O)cn4C3CC3)CC2)c1	37.3%	60.8%	61.4%	43.7%	37.1%	59%	16.3%	32.2%	-11.2% (active)	60.1%	22%	6.49% (active)	78.2%	54.4%	-12.4% (active)	43.2%	50.1%	12%	63.1%	9.3% (active)
COc1ccccc1NS(=O)(=O)c1ccc2oc(SC(C)C)nc2c1	61%	53.8%	99.7%	97.3%	77.2%	79.4%	65.6%	75.9%	64.2%	109%	98.9%	45.8%	81.7%	86.5%	107%	89.8%	88.5%	103%	71.8%	110%
Cn1cc(-c2nonc2-c2c[nH]c3ccc(F)cc23)c2cccnc21	80.7%	57.3%	88.1%	78.9%	93.9%	70.6%	70.2%	80.4%	98.1%	96.5%	96%	58%	93.4%	78.4%	72.8%	78.3%	78.9%	88.7%	89.9%	90.3%
CC(C)C[C@@H](NC(=O)[C@@H](Cc1ccccc1)NC(=O)c1cnccn1)B1Oc2ccc(C[C@H](NC(=O)[C@H](Cc3ccc4c(c3)OB([C@@H](CC(C)C)NC(=O)[C@@H](Cc3ccccc3)NC(=O)c3cnccn3)O4)NC(=O)[C@@H](N)CC3CCC4OB([C@@H](CC(C)C)NC(=O)[C@@H](CC5CCCCC5)NC(=O)C5CNCCN5)OC4C3)C(=O)NCCCC[C@@H]3NC(=O)[C@@H](Cc4ccccc4)NC(=O)[C@H](CC(=O)O)NC(=O)CNC(=O)[C@H](CCCNC(=N)N)NC3=O)cc2O1 (stereo not given in full)	-41.3% (active)	-50.2% (active)	-8.33% (active)	-43.2% (active)	-54.8% (active)	-74.1% (active)	-43.4% (active)	-49.5% (active)	-12.6% (active)	-72.6% (active)	-44.8% (active)	-0.546% (active)	-20.3% (active)	-7.69% (active)	-89.2% (active)	-52.7% (active)	-68.6% (active)	-37.6% (active)	-11.7% (active)	0.189% (active)
O=C1c2cc3c(cc2-c2c1c1ccc(F)cc1c(=O)n2C[C@H](O)[C@@H](O)[C@H](O)CO)OCO3	-31.9% (active)	-17.4% (active)	13%	-7.29% (active)	3.2% (active)	6.56% (active)	-22.1% (active)	-33.7% (active)	4.19% (active)	-31.1% (active)	2.47% (active)	9.69% (active)	-54.6% (active)	11.1%	-47.1% (active)	11.2%	-0.994% (active)	-44.6% (active)	-44.3% (active)	-14% (active)
Cc1cc(C)nc(SC2=C(Nc3cccc(Cl)c3)C(=O)N(Cc3ccccc3)C2=O)n1	82% [30 µM]	83% [30 µM]	88.8% [30 µM]	90.3% [30 µM]	62.5% [30 µM]	-7.47% [30 µM] (active)	67.9% [30 µM]	26.4% [30 µM]	72.1% [30 µM]	78.2% [30 µM]	79.6% [30 µM]	51.8% [30 µM]	91.9% [30 µM]	61.2% [30 µM]	72.6% [30 µM]	66.8% [30 µM]	-12.3% [30 µM] (active)	69.7% [30 µM]	71.7% [30 µM]	74.8% [30 µM]

From PubChem BioAssay (NCI)
